From publication PMC4242493, “Sequence specificity incompletely defines the genome-wide occupancy of Myc” come the findings set out here.

Whole data set: some 33,000 sequences, median “normalized occupancy” near 0.075, cut for the highest 2% near 0.095. Shown is part of a subset that was picked to be rich in the highest values.

MaxL homodimer, sequence (P61244 whole entry): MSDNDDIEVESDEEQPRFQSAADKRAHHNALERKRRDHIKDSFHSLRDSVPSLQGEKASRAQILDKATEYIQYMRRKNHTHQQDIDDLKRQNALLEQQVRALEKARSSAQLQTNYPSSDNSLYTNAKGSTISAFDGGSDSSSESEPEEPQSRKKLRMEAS

The target of this assay is MaxL homodimer (Homo sapiens, UniProt P61244 1-160). Put plainly: universal protein-binding microarray (PBM); PBS-based mixture, 10 nM His-tagged protein dimer, 2% milk, 200 ng/uL BSA, 50 ng/uL salmon testes DNA, 0.02% TX-100; detection with Alexa 488 anti-His antibody;; high values mean tight binding. The settings on record: protein: recombinant; tags: C-terminal His-tag (pET21a); chain copies: 2; dsDNA, one strand shown. Put shortly:
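Each 8-mer received a fluorescence intensity from GenePix 4400A scans of Agilent 4 x 44 K 'all 10-mer' universal arrays. Those arrays had been incubated with His-tagged protein dimer at 10 nM, and the bound protein was marked with a fluorophore-conjugated anti-His antibody at 10 ng/μL. Binding occupancy is the intensity scaled to that of the highest-ranked sequence word.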
As to AGTATGTC, the binding signal is 0.0803 normalized occupancy.

Take AATTTTCT: the binding signal came to 0.0797 normalized occupancy.

As for CGTATGAC, the binding signal came out at 0.0817 normalized occupancy.

For AGCTATAA, the binding signal worked out at 0.0785 normalized occupancy.

For the sequence CCGCACGG, the binding signal came out at 0.0742 normalized occupancy.

Turning to ATTATGTA, the binding signal was determined as 0.0828 normalized occupancy.

As for GTGTGTCA, the binding signal stood at 0.0887 normalized occupancy.

Take ACATATGA: the binding signal turned out to be 0.0952 normalized occupancy.

Take ACGTGGAC: the binding signal was 0.106 normalized occupancy.

On to CAAGTGGG, for which the binding signal worked out at 0.0807 normalized occupancy.

On to GGAATCCC, for which the binding signal is 0.0772 normalized occupancy.

With AACCCGAG, the binding signal amounted to 0.0727 normalized occupancy.

As for GATGTTGC, the binding signal came to 0.0781 normalized occupancy.

AGGGAGCG: the binding signal came out at 0.0763 normalized occupancy.

With CAACATCG, the binding signal turned out to be 0.0784 normalized occupancy.

Take ATTGAAAT: the binding signal stood at 0.0772 normalized occupancy.

Regarding ACACGCTG, the binding signal was determined as 0.108 normalized occupancy.

For AAGCATAA, the binding signal turned out to be 0.0767 normalized occupancy.

Consider AAGCGTTC, for which the binding signal came to 0.0728 normalized occupancy.

As to ATGCATCC, the binding signal came out at 0.0863 normalized occupancy.

Take CGGCGTGC: the binding signal amounted to 0.0923 normalized occupancy.

On to CAACGCGG, for which the binding signal stood at 0.0764 normalized occupancy.

Take AAGGCATA: the binding signal amounted to 0.0742 normalized occupancy.

For the sequence ATCGCAAT, the binding signal was found to be 0.0728 normalized occupancy.

With AGGTTCTA, the binding signal worked out at 0.0755 normalized occupancy.

Take CCCATGCA: the binding signal amounted to 0.0973 normalized occupancy.

As for AGGTGGGG, the binding signal turned out to be 0.0822 normalized occupancy.

In the case of CGACCTCG, the binding signal was 0.0723 normalized occupancy.

Regarding ACCGTGTA, the binding signal was 0.0779 normalized occupancy.

On to ACAATGTA, for which the binding signal amounted to 0.085 normalized occupancy.

Regarding GTTAGAAA, the binding signal was found to be 0.0757 normalized occupancy.

For the sequence GGCGTGCA, the binding signal was 0.0978 normalized occupancy.

For the sequence GGTTCTAC, the binding signal is 0.0735 normalized occupancy.

With ATGCACGC, the binding signal came to 0.111 normalized occupancy.

Take TCCACGCA: the binding signal amounted to 0.0885 normalized occupancy.

For AAGCGCGT, the binding signal is 0.0758 normalized occupancy.

As to CCACGTGG, the binding signal was found to be 0.971 normalized occupancy.

In the case of TCATGCGA, the binding signal stood at 0.0877 normalized occupancy.

In the case of ATAATGTG, the binding signal came to 0.095 normalized occupancy.

On to CTGCGGCA, for which the binding signal came out at 0.0732 normalized occupancy.

Regarding AACCCCCC, the binding signal is 0.0825 normalized occupancy.

As to CCGTTTGA, the binding signal came to 0.0729 normalized occupancy.

As to ACATGCAC, the binding signal amounted to 0.0954 normalized occupancy.

CTGAAAAC: the binding signal is 0.0806 normalized occupancy.

As for GCACGCTA, the binding signal was determined as 0.101 normalized occupancy.

CGTGAAGA: the binding signal was 0.0801 normalized occupancy.

Consider AGCACGAT, for which the binding signal was determined as 0.0857 normalized occupancy.

For the sequence CCGCATCA, the binding signal stood at 0.0853 normalized occupancy.

Turning to CACGCTCG, the binding signal was determined as 0.0939 normalized occupancy.

For CATCCCTC, the binding signal is 0.0774 normalized occupancy.

In the case of AATGCGAG, the binding signal stood at 0.0746 normalized occupancy.

GCATGTAC: the binding signal is 0.0973 normalized occupancy.

Turning to ACCACATA, the binding signal came to 0.0854 normalized occupancy.

On to CTGCATGA, for which the binding signal worked out at 0.083 normalized occupancy.

For the sequence AACATGAG, the binding signal was 0.0999 normalized occupancy.

As to ACGTGGGG, the binding signal was determined as 0.0991 normalized occupancy.

Turning to ACTCGTGA, the binding signal was determined as 0.0957 normalized occupancy.

In the case of ACGTGCCC, the binding signal amounted to 0.0948 normalized occupancy.

In the case of AAATAGTT, the binding signal turned out to be 0.0744 normalized occupancy.

GCCTACAA: the binding signal is 0.075 normalized occupancy.

In the case of GATGCGGC, the binding signal is 0.0788 normalized occupancy.

Take CCGCACGA: the binding signal was determined as 0.0824 normalized occupancy.

Consider TGATAGAA, for which the binding signal stood at 0.0854 normalized occupancy.

In the case of ACTTACAA, the binding signal worked out at 0.0743 normalized occupancy.

For the sequence CCACGTGA, the binding signal was determined as 0.482 normalized occupancy.

Consider AGATACAC, for which the binding signal came to 0.0831 normalized occupancy.

For ACTGCACT, the binding signal was found to be 0.0733 normalized occupancy.

On to AAGTGCAG, for which the binding signal was found to be 0.0763 normalized occupancy.

Turning to GGTAACCA, the binding signal came out at 0.0775 normalized occupancy.

On to CCCCATTC, for which the binding signal was determined as 0.0826 normalized occupancy.

For CCACGCCG, the binding signal came out at 0.0985 normalized occupancy.

As for ACGGCGTG, the binding signal amounted to 0.0958 normalized occupancy.

For AATGCGTA, the binding signal stood at 0.0846 normalized occupancy.

For AAGGTGGA, the binding signal came to 0.0747 normalized occupancy.

Consider CGCATGCA, for which the binding signal turned out to be 0.122 normalized occupancy.

For ACCTCGAG, the binding signal is 0.0843 normalized occupancy.

As for CGAATTCC, the binding signal is 0.0757 normalized occupancy.

For the sequence CCCTTATA, the binding signal came to 0.0809 normalized occupancy.

Take ACTGTAAT: the binding signal was 0.0778 normalized occupancy.

Consider CCATGTAA, for which the binding signal stood at 0.0855 normalized occupancy.

Regarding AATGCAGA, the binding signal stood at 0.0752 normalized occupancy.

On to CGAAATAC, for which the binding signal is 0.0768 normalized occupancy.

Regarding GAATTATA, the binding signal was found to be 0.0789 normalized occupancy.

With CACACGAA, the binding signal was 0.0853 normalized occupancy.

ATTGAAGC: the binding signal is 0.0724 normalized occupancy.

For the sequence ACCTGATG, the binding signal was found to be 0.0825 normalized occupancy.

In the case of ACGTGCCA, the binding signal was determined as 0.115 normalized occupancy.

In the case of GGCGTGTA, the binding signal came to 0.0895 normalized occupancy.

Regarding AAGTGTAA, the binding signal came to 0.0802 normalized occupancy.

In the case of TAGTTGGA, the binding signal was 0.0742 normalized occupancy.

Regarding ACCATGGC, the binding signal stood at 0.0734 normalized occupancy.

As to AATGCACT, the binding signal was found to be 0.0779 normalized occupancy.

Regarding AACATCGC, the binding signal amounted to 0.0768 normalized occupancy.

In the case of ACGCGTAG, the binding signal is 0.0796 normalized occupancy.

With GGCCAACC, the binding signal stood at 0.0741 normalized occupancy.

With GGGTGACC, the binding signal stood at 0.0751 normalized occupancy.

In the case of TGCTAGCA, the binding signal amounted to 0.0864 normalized occupancy.

With TACCTTGA, the binding signal came to 0.0849 normalized occupancy.

Turning to CGGGTGCA, the binding signal worked out at 0.0755 normalized occupancy.

For ACGTGCAG, the binding signal stood at 0.101 normalized occupancy.

For GCAAGCCA, the binding signal is 0.0722 normalized occupancy.

For CGTGCACA, the binding signal worked out at 0.0958 normalized occupancy.

On to CAGGGGGA, for which the binding signal worked out at 0.0851 normalized occupancy.

Consider AATAAGTA, for which the binding signal was 0.0754 normalized occupancy.

Regarding CGGGGGCA, the binding signal worked out at 0.0747 normalized occupancy.

Consider CCACCTGA, for which the binding signal was found to be 0.099 normalized occupancy.

As to GCGTGAGC, the binding signal was found to be 0.091 normalized occupancy.

On to ATGACAGC, for which the binding signal was found to be 0.0803 normalized occupancy.

As for AAGGAAAG, the binding signal was determined as 0.0804 normalized occupancy.

On to ACATGGCT, for which the binding signal amounted to 0.0932 normalized occupancy.

In the case of GATGTGAA, the binding signal came to 0.0819 normalized occupancy.

Turning to CGACGTGA, the binding signal is 0.0883 normalized occupancy.

CGTTACAC: the binding signal is 0.0819 normalized occupancy.
